# Rows were chosen to be rich in hits. Some 2.9% of all compounds tested hit in one or more screens of this group.
# FXN GAA850 act = frataxin GAA850 promoter activation. HEK293 lucGAA850 FXN promoter luciferase reporter, 24 h; percent of 10 µM SAHA response. activation, % at 6 µM. 360,000 compounds, 0.56% hits. AID 540364;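 active = activation above the average of all compounds screened plus 3 SD, cutoff fixed separately per campaign, cut at about 7.5% in these data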;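 also: 0% = DMSO wells and 100% = 10 µM SAHA wells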
# FAS-TE inh = FAS thioesterase (human) inhibition; P49327; recombinant FAS-TE, OMFH fluorogenic substrate, fluorescence endpoint; inhibition, % at 15 µM; 360,000 compounds, 0.67% hits; AID 602261;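 active = compounds whose normalised, plate-corrected inhibition of enzyme fluorescence in the single-dose primary screen is 50% or more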;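 also: 0% = DMSO with enzyme and 100% = substrate without enzyme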
# SMARCA2 act = SMARCA2 function activation, primary screen; MG213 cells, MMTV-luciferase reporter, dexamethasone, overnight; AID 652017; 370,000 compounds, 1% hits; activation, % at 9.1 µM; in the data active = activation above about 7.8%;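 also: 0% = vehicle wells and 100% = reference activator wells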
# KLK7 zymogen act = activates the human kallikrein-7 zymogen; purified proKLK7, EDANS-DABCYL substrate fluorescence; 100% is mature enzyme control, 0% vehicle; activation, % at 7 µM; 370,000 compounds, 0.9% hits; AID 652039;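 active = activation above the mean of all tested compounds plus 3 SD, computed per campaign excluding outliers beyond control limits, cut at about 13% in these data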
# Target sequence (P49862 whole entry, looked up): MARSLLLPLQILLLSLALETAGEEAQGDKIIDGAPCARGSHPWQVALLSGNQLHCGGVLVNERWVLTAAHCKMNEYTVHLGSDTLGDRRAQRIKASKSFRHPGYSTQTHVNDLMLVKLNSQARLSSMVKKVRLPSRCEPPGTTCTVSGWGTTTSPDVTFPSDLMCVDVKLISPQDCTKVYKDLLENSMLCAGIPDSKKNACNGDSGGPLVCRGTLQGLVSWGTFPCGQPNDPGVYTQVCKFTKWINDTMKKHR
# proKLK7 act conf = proKLK7 activation, confirmation | purified proKLK7, EDANS-DABCYL substrate fluorescence; scaled: vehicle 0, mature enzyme 100 | shares compounds with KLK7 zymogen act | 3,200 compounds, 68% hits | activation, % at 7 µM;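 active = activation, as change over the incubation, above the mean of all tested compounds plus 3 SD, cut at about 13% in these data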
# EDANS interfere = optically interferes with EDANS-DABCYL signal, flagging KLK7 hits; shares compounds with KLK7 zymogen act; EDANS-DABCYL substrate fluorescence interference, no enzyme, 4 h; solvent 0%, active enzyme control 100%; activation, % at 7 µM; 3,200 compounds, 80% hits; AID 686952;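 active = activation above the all-compound mean plus 3 SD, ignoring values outside control-based bounds, cut at about 4.8% in these data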;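 also: value is the 4 h activation minus the activation read at time zero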
# K7 EDANS ctr = EDANS fluorescence interference in dose response, no enzyme. shares compounds with KLK7 zymogen act. EDANS-DABCYL peptide fluorescence interference. EC50, µM. 250 compounds, 20% hits;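 active = compounds that raise the fluorescence signal in this interference counterscreen, with EC50 at or below 10 µM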;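 also: intact quenched peptide substrate alone read at 355 nm excitation and 520 nm emission; signal is fluorescence gain from T0 to T4 after four hours at room temperature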
# Numbers without * were called inactive; . = no result shown.
SMILES,FXN GAA850 act,FAS-TE inh,SMARCA2 act,KLK7 zymogen act,proKLK7 act conf,EDANS interfere,others
CC1CN(C(=O)c2cc3cc(Cl)ccc3[nH]2)CC(C)O1 (centres undefined),1,-4,2,0,.,.,
CCOC(=O)N1CCC2(CC1)NC(=O)c1ccccc1N2,-3,-5,-1,21*,30*,24*,K7 EDANS ctr=>69
Cc1ccccc1C1N=C2Oc3ccccc3C=C2C(=O)N1 (centres undefined),.,-7,-3,35*,72*,73*,
COC(C(=O)Nc1ccnn1C1CCN(Cc2nccs2)CC1)c1ccccc1 (centres undefined),0,-8,1,0,.,.,
CC(C)[C@H](NC(=O)OCc1ccccc1)C(=O)OCc1cc(=O)oc2cc(O)ccc12,3,5,-2,28*,62*,60*,
CCN(CC(=O)Nc1ccc2c(c1)OCCO2)C(=O)/C=C/c1cccc(OC)c1OC,3,-2,0,1,.,.,
CC[C@]12c3[nH]c4cc(CCC(=O)N(C)C)ccc4c3CCN1C(=O)[C@@H](CC(=O)NCc1ccc(OC)c(OC)c1)C[C@@H]2C(=O)N1CCN(C(=O)c2ccco2)CC1,3,-8,3,0,.,.,
Cc1ccc2nc(-c3ccc(NC(=O)CSc4nnc(-c5ccccc5)n4Cc4ccco4)cc3)sc2c1,.,.,1,128*,297*,333*,
CCc1cc(=O)oc2c(CN3CCN(C)CC3)c(O)c(Cl)cc12,0,-10,3,69*,62*,70*,
Cc1cc(=O)oc2cc3c(cc12)OCCN3,-1,-4,-8,67*,76*,83*,
Cc1cc(NC(=O)CCC(=O)N(Cc2cccs2)C(C(=O)NC2CCCC2)c2ccccc2)no1 (centres undefined),-3,-4,-1,1,.,.,
Cc1c(CCC(=O)O)c(=O)oc2cc(O)ccc12,-1,-4,-1,40*,66*,79*,
COCCNC(=O)C1CCCN(C(=O)c2ccnc(Cl)c2)CC1 (centres undefined),1,-4,0,0,.,.,
Fc1ccc(C2C3=C(Nc4ncnn42)c2ccccc2OC3c2ccncc2)cc1 (centres undefined),0,6,-2,13*,23*,26*,
CN1CCN(C(=O)c2cnn3c(C(F)(F)F)cc(-c4cccs4)nc23)CC1,1,-8,0,19*,29*,25*,
C[C@]12c3[nH]c4cc(-c5ccco5)ccc4c3CCN1C(=O)[C@@H](CC(=O)NCCN1CCOCC1)C[C@@H]2C(=O)N1CCCCC1,2,-5,0,134*,63*,61*,
Cc1[nH]nc2c1C(c1ccc(OC(=O)c3ccco3)cc1)C(C#N)=C(N)O2 (centres undefined),-4,0,-1,310*,1,-2,
CC(=O)Oc1ccc2ccc(=O)oc2c1,-2,2,0,357*,602*,609*,
CCN1C(=O)c2cccc3c(S(=O)(=O)N(C)C)ccc1c23,0,2,1,65*,73*,75*,
Cc1cc(C)cc(C(=O)O/N=C(\N)c2ccc(Br)cc2)c1,-3,0,-3,0,.,.,
CCN(CC)Cc1oc(CO)cc(=O)c1O,0,1,2,0,.,.,
N#CC1=C(N)C(C#N)(C#N)[C@H](c2ccoc2)[C@H]2CN(Cc3ccccc3)CC=C12,0,-23,-1,13*,2,3,
CNc1cnc(-c2ccc(O)c(OC)c2)cn1,1,1,-2,1,.,.,
CN(C)C=Nc1ccc2nc3c(cc2c1)[nH]c1ccccc13,9.2*,-3,8,49*,50*,41*,K7 EDANS ctr=>69
CCOc1ccc(/C(O)=C2/C(=O)C(=O)N(c3ccccn3)C2c2ccc(C)cc2)c(C)c1 (centres undefined),1,-6,3,17*,32*,32*,
SMILES,FXN GAA850 act,FAS-TE inh,SMARCA2 act,KLK7 zymogen act,proKLK7 act conf,EDANS interfere,others
CCNS(=O)(=O)c1ccc2c3c(cccc13)C(=O)N2,3,-8,6,86*,68*,82*,
CCOC(=O)C1=C(CSc2nc(-c3ccccc3)ccc2C#N)OC(N)=C(C#N)C1c1ccccc1 (centres undefined),4,6,4,470*,585*,566*,
CCOCCC(=O)Nc1ccc2c(c1)c(=O)n(C)n2Cc1cccc(C(F)(F)F)c1,0,-9,-2,16*,6,9.7*,
CC(C)Sc1nc(N2CCOCC2)c2c(c1C#N)CC(C)(C)N(C)C2,1,-5,3,35*,0,1,
CC(=O)N1CC=C2C(C#N)=C(N)C(C#N)(C#N)C(CCc3ccccc3)C2C1 (centres undefined),1,2,-2,12,.,.,
COc1cccc(C(=O)Oc2ccc3ccc(=O)oc3c2)c1,-1,8,-4,93*,616*,656*,
COc1ccc(OC)c(/C=N/NC(=O)c2cc[n+](Cc3ccccc3)cc2)c1,-2,-9,3,45*,79*,81*,
COCCCn1c(=N)c(C(=O)NCc2ccc3c(c2)OCO3)cc2c(=O)n3ccccc3nc21,0,-4,0,1,.,.,
CC(c1nc2ccccc2[nH]1)n1c(=O)c(-c2cccs2)nc2ccccc21 (centres undefined),.,.,-8,190*,22*,-25,K7 EDANS ctr=7.5*
O=c1cc(CN2CCN(S(=O)(=O)c3ccc4c(c3)OCCO4)CC2)c2ccc(O)cc2o1,3,6,-3,43*,62*,67*,
CC1CCC2(CC1)NC(=O)N(CC(=O)NCCc1c[nH]c3ccccc13)C2=O (centres undefined),0,-5,0,0,.,.,
COc1cccc(CNC(=O)c2ccc3c(c2)N(C)CCS3)c1OC,1,-5,1,38*,69*,47*,K7 EDANS ctr=>70
CCOC(=O)CNC(=O)CNC(=O)c1nn(-c2ccc(OC)c(OC)c2)c(=O)c2ccccc12,1,-2,0,0,.,.,
CN(C)CCCN1C(=O)C(=O)/C(=C(/O)c2ccncc2)C1c1cccc(Br)c1 (centres undefined),-1,-4,0,0,.,.,
COc1ccc2oc(=Nc3cc(F)ccc3F)c(C(N)=O)cc2c1,0,6,1,-1,.,.,
CCc1cc(=O)oc2cc(C)cc(OCC(=O)N3CCC(C(=O)O)CC3)c12,-1,-5,-1,16*,19*,19*,
COc1ccc(-c2coc3cc4oc(=O)c5ccccc5c4cc23)cc1F,-2,3,1,0,.,.,
CCCCc1cc(=O)oc2c(CN3CCCC3)c(O)ccc12,-4,-8,-5,77*,65*,74*,
O=C(Nc1ccccc1C(=O)Nc1ccccc1C(=O)NCc1ccco1)c1ccco1,-3,20,0,20*,-103,-119,

# Assay outcomes: PubChem BioAssay, several laboratories
